According to PubChem BioAssay (Tox21):
Inconclusive results are not listed. Activity calls are given as the source filed them. Unless noted, calls come from the whole dose curve; as a rule, active = well fitted curve in the direction sought with a large enough effect in the repeat runs; inconclusive = weak or mixed curves; inactive = no such curve, though single readings can be large; an effect the other way counts as inactive or inconclusive.

Legend:
[1] = qHTS assay to identify small molecule antagonists of the estrogen related receptor (ERR) signaling pathway from Tox21 library - cell viability counter screen (AID 1224834); note: nearly all actives have a fitted effect of over 30% in size; note: potency is the fitted concentration of half-maximal effect
How it was run: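 Fluorescence from CellTiter-Fluor gives the viability read-out, taken 30 min after reagent addition. Before that, ERR cells seeded 6 h earlier were incubated with compounds for 17.5 h at 37 C.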

[2] = qHTS assay to identify small molecule agonists of the constitutive androstane receptor (CAR) signaling pathway - cell viability counter screen (AID 1224836); note: nearly all actives have a fitted effect of over 45% in size; note: potency is the fitted concentration of half-maximal effect; for viability change, negative = cytotoxic: series mostly up to about 92 µM
How it was run: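 Viability read-out: CellTiter-Fluor fluorescence after 23 h compound exposure at 37 C/5% CO2 in double-stable HepG2-CYP2B6-hCAR cells, with PK11195 present at 0.75 uM final; compounds tested in 15-point titration.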

[3] = qHTS assay to identify small molecule antagonists of the constitutive androstane receptor (CAR) signaling pathway - cell viability counter screen (AID 1224837); note: nearly all actives have a fitted effect of over 45% in size; note: potency is the fitted concentration of half-maximal effect
How it was run: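 HepG2-CYP2B6-hCAR cells, 2500/well, 4 hr pre-incubation; compound titration, 15 conc.; CITCO 50 nM final; 23 hr, 37 C/5% CO2; CellTiter-Fluor, fluorescence intensity.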

[4] = target: Nuclear receptor subfamily 1 group I member 3 (Homo sapiens) (UniProt Q14994); assay: qHTS assay to identify small molecule antagonists of the constitutive androstane receptor (CAR) signaling pathway (AID 1224838);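 note: HepG2 cells stably expressing hCAR with CYP2B6 luciferase reporter stimulated by CITCO; nearly all actives have a fitted effect of over 40% in size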; note: potency is the fitted concentration of half-maximal effect
Sequence of Nuclear receptor subfamily 1 group I member 3 (Homo sapiens) (Q14994 whole entry, looked up): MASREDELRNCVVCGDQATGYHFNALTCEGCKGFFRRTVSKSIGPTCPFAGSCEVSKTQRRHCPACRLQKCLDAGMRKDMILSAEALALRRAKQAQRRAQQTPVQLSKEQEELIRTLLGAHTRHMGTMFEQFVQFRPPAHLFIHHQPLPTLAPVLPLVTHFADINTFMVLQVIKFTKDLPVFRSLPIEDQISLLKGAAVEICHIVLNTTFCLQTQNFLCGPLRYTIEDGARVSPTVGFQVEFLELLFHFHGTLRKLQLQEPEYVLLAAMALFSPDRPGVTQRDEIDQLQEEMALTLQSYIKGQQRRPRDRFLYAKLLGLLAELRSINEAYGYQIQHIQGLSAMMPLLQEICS
How it was run: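 HepG2-CYP2B6-hCAR cells; 4 h pre-incubation; cpd (15 conc) + CITCO 50 nM final; 24 h, 37 C/5% CO2; ONE-Glo, luminescence.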

[5] = target: Nuclear receptor subfamily 1 group I member 3 (Homo sapiens) (UniProt Q14994); assay: qHTS assay to identify small molecule agonists of the constitutive androstane receptor (CAR) signaling pathway (AID 1224839); note: nearly all actives have a fitted effect of over 15% in size; note: potency is the fitted concentration of half-maximal effect;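 for activation: HepG2 cells stably carrying human CAR and a CYP2B6 luciferase reporter; series mostly up to about 92 µM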
How it was run: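 Luminescence read-out (ONE-Glo, 30 min, room temperature) from double-stable HepG2-CYP2B6-hCAR cells exposed 24 h to 15-point compound series in presence of 0.75 uM PK11195 final.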

[6] = qHTS assay to identify small molecule antagonists of the estrogen related receptor signaling pathway with the pleiotropic PPARgamma coactivator (PGC) from Tox21 10K library - cell viability counter screen (AID 1224840; active = well fitted cell-killing curve with a large enough effect in the repeat runs, not every such curve was filed as active; note: nearly all actives have a fitted effect of over 40% in size; note: potency is the fitted concentration of half-maximal effect)
How it was run: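 PGC/ERR cells, 2,000/well; 6 h pre-incubation 37 C/5% CO2; cpd in DMSO via pin tool; 17.5 h 37 C; CellTiter-Fluor, 30 min; fluorescence.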

[7] = qHTS assay to identify small molecule agonists of the estrogen related receptor signaling pathway with the pleiotropic PPARgamma coactivator (PGC) from Tox21 10K library (AID 1224842); note: nearly all actives have a fitted effect of over 15% in size; note: potency is the fitted concentration of half-maximal effect
How it was run: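 Luminescence from One-Glo (30 min, room temperature) measured after PGC/ERR cells had 18 h at 37 C with pinned compound (23 nL in DMSO). Cells had been seeded at 2,000 per well and pre-incubated 6 h.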

[8] = qHTS assay to identify small molecule antagonists of the estrogen related receptor signaling pathway with the pleiotropic PPARgamma coactivator (PGC) from Tox21 10K library (AID 1224841; call rule not given here; note: actives are mostly falling curves and most rising ones were filed inactive; nearly all actives have a fitted effect of over 50% in size; note: potency is the fitted concentration of half-maximal effect; for activity, negative = inhibition: series mostly up to about 92 µM)
How it was run: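 PGC/ERR cell line, 2,000 cells/well; 6 h pre-incubation 37 C/5% CO2; compounds (DMSO) pinned in; 18 h, 37 C; One-Glo, 30 min RT; luminescence.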

[9] = target: Thyrotropin receptor (Homo sapiens) (UniProt P16473); assay: qHTS assay to identify small molecule agonists of the thyroid stimulating hormone receptor (TSHR) signaling pathway (AID 1224843; calls by dose curve; note: nearly all actives have a fitted effect of over 45% in size)
Sequence of Thyrotropin receptor (Homo sapiens) (P16473 whole entry, looked up): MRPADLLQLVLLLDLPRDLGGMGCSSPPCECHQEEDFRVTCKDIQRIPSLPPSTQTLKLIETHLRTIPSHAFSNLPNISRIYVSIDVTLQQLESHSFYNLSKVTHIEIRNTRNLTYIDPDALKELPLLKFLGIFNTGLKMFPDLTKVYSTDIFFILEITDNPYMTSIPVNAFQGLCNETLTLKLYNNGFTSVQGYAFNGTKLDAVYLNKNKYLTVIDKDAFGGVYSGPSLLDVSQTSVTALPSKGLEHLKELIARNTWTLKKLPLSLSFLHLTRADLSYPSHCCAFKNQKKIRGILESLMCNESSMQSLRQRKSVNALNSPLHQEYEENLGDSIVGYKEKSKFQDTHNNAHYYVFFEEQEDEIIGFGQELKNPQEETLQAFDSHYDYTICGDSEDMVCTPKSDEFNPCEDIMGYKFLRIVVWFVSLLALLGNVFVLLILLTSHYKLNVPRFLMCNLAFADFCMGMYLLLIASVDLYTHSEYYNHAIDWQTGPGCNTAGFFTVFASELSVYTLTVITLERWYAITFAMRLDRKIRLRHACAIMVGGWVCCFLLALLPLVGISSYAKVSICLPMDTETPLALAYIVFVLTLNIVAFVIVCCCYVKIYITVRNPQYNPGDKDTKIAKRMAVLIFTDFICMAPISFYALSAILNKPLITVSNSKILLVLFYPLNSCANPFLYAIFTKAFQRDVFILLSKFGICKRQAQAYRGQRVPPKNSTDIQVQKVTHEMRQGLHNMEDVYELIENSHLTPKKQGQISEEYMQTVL
How it was run: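 Screening of the Tox21 10K collection used HEK293 cells engineered with TSHR at 800 cells per well. After a 30-min room-temperature compound exposure, HTRF cAMP reagents were added and fluorescence recorded 1 h later.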

[10] = target: Luciferin 4-monooxygenase (Photinus pyralis) (UniProt P08659); assay: qHTS assay to identify small molecule inhibitors of firefly luciferase (AID 1224835); note: series mostly up to about 120 µM; nearly all actives have a fitted effect of over 25% in size
Sequence of Luciferin 4-monooxygenase (Photinus pyralis) (P08659 whole entry, looked up): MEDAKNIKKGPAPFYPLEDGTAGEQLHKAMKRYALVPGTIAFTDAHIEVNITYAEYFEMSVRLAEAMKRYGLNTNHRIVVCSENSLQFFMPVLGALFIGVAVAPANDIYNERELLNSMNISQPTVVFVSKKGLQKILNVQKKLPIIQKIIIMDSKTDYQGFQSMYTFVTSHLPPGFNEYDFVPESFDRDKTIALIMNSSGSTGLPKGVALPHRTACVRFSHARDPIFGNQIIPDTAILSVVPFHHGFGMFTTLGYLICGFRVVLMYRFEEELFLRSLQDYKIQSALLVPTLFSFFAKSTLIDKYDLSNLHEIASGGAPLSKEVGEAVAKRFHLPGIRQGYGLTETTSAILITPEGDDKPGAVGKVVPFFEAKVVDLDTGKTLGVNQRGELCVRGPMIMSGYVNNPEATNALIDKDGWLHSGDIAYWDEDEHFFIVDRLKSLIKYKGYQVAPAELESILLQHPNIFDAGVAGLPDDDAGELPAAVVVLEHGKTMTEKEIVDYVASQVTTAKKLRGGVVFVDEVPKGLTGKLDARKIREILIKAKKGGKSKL
How it was run: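 Inhibition of purified Photinus luciferase is measured by luminescence. Substrate levels (D-luciferin, ATP) sit at their KM values. Each compound is tested in a concentration series.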
% is set by controls: 0 for no effect and ±100 for the full control effect.

CCCCC(CC)COP(=O)(O)OCC(CC)CCCC (centres undefined)
inactive: Potency [2] | Potency [3] | Potency [4] | Potency [5] | Potency [6] | Potency [7]
active: Potency [1] 48.6 µM

[Cl][Au]([Cl])[Cl]
active: Potency [1] 27.3 µM | Potency [2] 7.7 µM | Potency [3] 3.86 µM | Potency [6] 7.7 µM | Potency [8] 1.72 µM
inactive: Potency [7]

NNc1nc(-c2ccc(N)cc2)cs1
active: Potency [1] 54.5 µM | Potency [6] 61.1 µM
inactive: Potency [2] | Potency [7]

COc1cccc2c1C(=O)c1c(O)c3c(c(O)c1C2=O)C[C@@](O)(C(=O)CO)C[C@@H]3O[C@H]1C[C@H](N)[C@H](O[C@@H]2CCCCO2)[C@H](C)O1
active: Potency [1] 9.44 µM | Potency [2] 7.5 µM | Potency [4] 0.944 µM | Potency [7] 0.422 µM
inactive: Potency [5] | Potency [9]

Oc1c(Cl)cc(Cl)c2cccnc12
active: Potency [1] 13.3 µM | Potency [6] 26.6 µM
inactive: Potency [2] | Potency [5] | Potency [7]

Cc1onc(-c2c(Cl)cccc2Cl)c1C(=O)N[C@@H]1C(=O)N2[C@@H]1SC(C)(C)[C@@H]2C(=O)O
inactive: Potency [1] | Potency [2] | Potency [3] | Potency [4] | Potency [5] | Potency [6] | Potency [7]

O=C(OC[C@H]1O[C@@H](OC(=O)c2cc(O)c(O)c(OC(=O)c3cc(O)c(O)c(O)c3)c2)[C@H](OC(=O)c2cc(O)c(O)c(OC(=O)c3cc(O)c(O)c(O)c3)c2)[C@@H](OC(=O)c2cc(O)c(O)c(OC(=O)c3cc(O)c(O)c(O)c3)c2)[C@@H]1OC(=O)c1cc(O)c(O)c(OC(=O)c2cc(O)c(O)c(O)c2)c1)c1cc(O)c(O)c(OC(=O)c2cc(O)c(O)c(O)c2)c1
inactive: viability change, negative = cytotoxic [2] -11.1% [at 19 µM] | activity, negative = inhibition [4] -0.544% [at 19 µM] | activation [5] -3.23% [at 19 µM] | activity, negative = inhibition [8] -8.46% [at 19 µM] | activation [7] -3.36% [at 19 µM]
active: Potency [1] 16.5 µM

Oc1cc2ccccc2c2ccccc12
active: Potency [1] 8.63 µM | Potency [2] 17.2 µM | Potency [3] 13.7 µM | Potency [6] 7.7 µM

Oc1cccc(-c2c3nc(c(-c4cccc(O)c4)c4ccc([nH]4)c(-c4cccc(O)c4)c4nc(c(-c5cccc(O)c5)c5ccc2[nH]5)CC4)C=C3)c1
inactive: Potency [4] | Potency [5]
active: Potency [1] 10.6 µM | Potency [2] 5.96 µM | Potency [6] 10.6 µM

N#CSc1ccc(N)c([N+](=O)[O-])c1
inactive: Potency [5] | Potency [7]
active: Potency [1] 54.8 µM | Potency [2] 48.9 µM | Potency [3] 43.5 µM | Potency [4] 48.9 µM | Potency [6] 54.8 µM | Potency [8] 30.8 µM

CCc1oc2ccccc2c1C(=O)c1cc(Br)c(O)c(Br)c1
inactive: Potency [10] | Potency [2] | Potency [4] | Potency [5] | Potency [6] | Potency [9]

CCCCCCCCCCn1cc[n+](CCCCCCCCCC)c1C
active: Potency [1] 27.3 µM | Potency [3] 54.5 µM | Potency [6] 27.3 µM | Potency [8] 27.3 µM
inactive: Potency [5] | Potency [7]

Cc1nc(-c2ccc3c(c2)CCN(CCC2CCC(NC(=O)/C=C/c4ccc(F)cc4)CC2)CC3)no1 (centres undefined)
inactive: Potency [10] | Potency [2] | Potency [3] | Potency [4] | Potency [5] | Potency [6] | Potency [9]

C[C@@H](NCCCc1cccc(C(F)(F)F)c1)c1cccc2ccccc12
inactive: Potency [5] | Potency [8] | Potency [7] | Potency [9]
active: Potency [1] 29.8 µM

CCc1cc(SCc2sc(-c3ccc(C(F)(F)F)cc3)nc2CN2CCN(c3ccc(OC)cc3)CC2)ccc1OCC(=O)O
active: Potency [1] 34.4 µM | Potency [6] 34.4 µM | Potency [8] 19.3 µM
inactive: Potency [3] | Potency [4] | Potency [5] | Potency [7]

Cc1[nH]cnc1C[C@H]1CCc2c(C)c3ccccc3n2C1=O
active: Potency [1] 47.4 µM | Potency [8] 23.7 µM
inactive: Potency [5] | Potency [7] | Potency [9]

CCCCc1oc2ccc(NS(C)(=O)=O)cc2c1C(=O)c1ccc(OCCCN(CCCC)CCCC)cc1
inactive: Potency [5] | Potency [7] | Potency [9]
active: Potency [1] 21.1 µM | Potency [6] 18.8 µM

COc1cc(-c2nc(NC(=O)c3cc4cc(C)cc(C)c4n3CC(=O)O)sc2CCC2CCCCC2)c(OC)cc1Cl
active: Potency [1] 49.9 µM | Potency [6] 39.7 µM
inactive: Potency [5] | Potency [7]

OCCCCCCCCCCCCBr
inactive: Potency [10] | Potency [2] | Potency [4] | Potency [9]

NC(=O)N1C(=O)C(C(=O)c2cc(Cl)cs2)c2cc(F)c(Cl)cc21 (centres undefined)
inactive: Potency [4] | Potency [5] | Potency [7] | Potency [9]
active: Potency [1] 27.3 µM | Potency [6] 30.6 µM

CCc1cc(Cc2cc(CC)c(N)c(CC)c2)cc(CC)c1N
active: Potency [5] 4.86 µM
inactive: Potency [10] | Potency [2] | Potency [3] | Potency [7]

COc1ccc(C(=O)/C(Br)=C\C(=O)O)cc1
inactive: Potency [3] | Potency [8] | Potency [9]
active: Potency [1] 54.5 µM | Potency [7] 24.3 µM

O=C(N/N=C/c1ccccc1O)c1ccncc1
active: Potency [1] 9.44 µM
inactive: Potency [3] | Potency [4] | Potency [5] | Potency [6] | Potency [7] | Potency [9]

CCC(CN)=C(c1ccccc1)c1ccccc1
inactive: Potency [10] | Potency [2] | Potency [3] | Potency [4] | Potency [5] | Potency [6] | Potency [9]

Nc1c2ccccc2nc2ccccc12
inactive: Potency [10] | Potency [2] | Potency [3] | Potency [5] | Potency [6] | Potency [7] | Potency [9]
